From PubChem BioAssay (NCATS) come the findings set out here.

SMILES strings stand for the structures. Values joined by “and” are separate entries in the source; they are usually repeats but may differ in a detail not shown here. Equal entries are not always repeated. Inconclusive results are not listed. Active and inactive are the calls of the source. The call rests on the fitted dose curve. Bridge positions count the residues as written; N and C are the ends. Square brackets hold non-standard residues; d marks the D form. Peptide text beside a SMILES is read from it. * marks the point of attachment. ξ: configuration not given here. Octanoyl(6-Me) = CCC(C)CCCCC(=O)*; ξThr(3R) = C[C@@H](O)C(N)C(=O)O; dDab = NCC[C@@H](N)C(=O)O; Dab = NCC[C@H](N)C(=O)O; Nva = CCC[C@H](N)C(=O)O; Cbz = O=C(OCc1ccccc1)*
Potency means the concentration at half of the fitted maximal effect.

The nature of this assay: Primary qHTS to identify inhibitors of SARS-CoV-2 cell entry (AID 1645846). Further: nearly all actives have a fitted effect of over 45% in size. As to conditions: SARS-CoV-2 pseudovirus cell entry assay, luminescence; activity change, negative = inhibition: at 57.1 µM (top of the series) unless noted; series mostly up to 57.1 µM. An excerpt:
Assay Provider: Wei Zheng, Ph.D.
National Center for Advancing Translational Sciences, National Institute of Health, Rockville, MD.
SARS-CoV-2 spike protein, within the viral envelope, mediates viral attachment and infection of host cells. The SARS-CoV-2 spike protein specifically binds to the host receptor ACE2 (Angiotensin-converting enzyme 2). This interaction promotes endocytosis of the viral particle, additional events lead to viral-host cell membrane fusion and release of the viral contents, allowing viral replication.
While SARS-CoV-2 requires BSL-3 facilities for live virus work, pseudotyped partices (PP) that incorporate SARS-CoV-2 spike proteins without replication elements could facilitate studies on viral entry mechanisms in a BSL-2 setting. This PP cell entry assay could also enable screening of small molecule compound libraries in BSL-2 setting to identify inhibitors of SARS-CoV-2 cell entry.
PROTOCOL TABLE (format as described by Inglese J, Shamu CE and Guy RK. 2007)
SEQUENCE No. (e.g., 1, 2, 3, etc.); […] (e.g., Cells, Incubation, Reagent, etc.); VALUE and DESCRIPTION.
1. Cells. Seed 1500 HEK293-ACE2 cells (Expi293F with stable expression of human ACE2) in 2 uL/well media (DMEM, 10% FBS, 1x L-glutamine, 1x Pen/Strep, 1 ug/ml puromycin) in white 1536-well assay plates (Greiner #782073).
2. Incubation. Incubate at 37C with 5% CO2 overnight (~16 h).
3. Compounds. Dispense 23 nL/well compounds in DMSO via pin transfer.
4. Incubation. Incubate for 1 hr at 37C 5% CO2.
5. Reagent. Dispense 2 uL/well of SARS-CoV-2-S pseudotyped particles. [a] PPs are produced with murine leukemia virus pseudotyping. [b] SARS-CoV-2-S is Wuhan-Hu-1 sequence (BEI #NR-52420) with C-terminal 19 amino acid truncation.
6. Centrifuge. […]
7. Incubation. Incubate at for 48 hr at 37C 5% CO2
8. Centrifuge. Remove supernatant with gentle centrifugation using a Blue Washer (BlueCat Bio).
9. Reagent. Dispense 4 uL/well of Bright-Glo Luciferase detection reagent (Promega #E2620).
10. Incubation. Incubate for 5 min at room temperature.
11. Detection. Read luminescence signal (Viewlux plate reader, PerkinElmer). Data was normalized with wells containing SARS-CoV-2-S PP as 100%, and wells containing bald PP (no fusion protein) as 0%.
A general note: Quantitative high-throughput screening tests each substance at several concentrations.
For the compound `CCC(C)CCCCC(=O)N[C@@H](CCN)C(=O)NC(C(=O)N[C@H](CCN)C(=O)N[C@@H]1CCNC(=O)C([C@@H](C)O)NC(=O)[C@@H](CCN)NC(=O)[C@@H](CCN)NC(=O)[C@@H](CC(C)C)NC(=O)[C@H](Cc2ccccc2)NC(=O)[C@H](CCN)NC1=O)[C@@H](C)O` (stereo partly drawn) ({Octanoyl(6-Me)}-[Dab][ξThr(3R)][dDab][dDab][Dab]F[dL][dDab][dDab][ξThr(3R)]; lactam 4-C), the Potency entry was “inactive”.

As to `CC(C)C[C@H](NC(=O)[C@@H](NC(=O)c1cccc(-c2ccccc2)n1)[C@@H](C)O)B(O)O`, the activity change, negative = inhibition was -97.4% [at 27.1 µM]. For `CCCCCCCCCCCCCCCC(=O)OC[C@@H](NC(=O)C(Cl)Cl)[C@H](O)c1ccc([N+](=O)[O-])cc1`, the Potency entry was “inactive”. Consider `c1cc(-c2cnn3cc(-c4ccc(N5CCNCC5)cc4)cnc23)c2cccnc2c1`, for which the Potency result was “inactive”. Regarding `Cc1cc(Cl)ccc1OCCCC(=O)NO`, the activity change, negative = inhibition was -10.4%.

Consider `CC1(C)CCC(CN2CCN(c3ccc(C(=O)NS(=O)(=O)c4ccc(NCC5CCOCC5)c([N+](=O)[O-])c4)c(Oc4cnc5[nH]ccc5c4)c3)CC2)=C(c2ccc(Cl)cc2)C1`, for which the activity change, negative = inhibition was -9.23% and -30%. Consider `O=C(Nc1nc2ccccc2n1CCN1CCOCC1)c1cccc([N+](=O)[O-])c1`, for which the activity change, negative = inhibition is -0.348%.

`C=C(C)[C@@H]1CC[C@]2(C)CC[C@]3(C)[C@H](CC[C@@H]4[C@@]5(C)CC[C@H](O)C(C)(C)[C@H]5CC[C@]43C)[C@@H]12`: the Potency result was “inactive”. With `COc1cc(F)c(F)c(Nc2ccc(I)cc2F)c1NS(=O)(=O)C1(C[C@H](O)CO)CC1`, the Potency is 25.1 µM (active). Consider `COc1cccc(-c2cc(=O)c3ccccc3o2)c1N`, for which the Potency entry was “inactive”. On to `CC(=O)SCC(Cc1ccccc1)C(=O)NCC(=O)OCc1ccccc1` (stereo not given), for which the activity change, negative = inhibition was -34.7%. Consider `OC1CCC(Nc2ncc3nc(Nc4c(F)cc(F)cc4F)n([C@@H]4CCOC4)c3n2)CC1` (stereo not given in full), for which the Potency entry was “inactive”. As to `COc1ccc([C@@H]2CNC(=O)C2)cc1OC1CCCC1`, the activity change, negative = inhibition is 2.39%.

Regarding `C[C@H](NCc1ccc(OCc2cccc(F)c2)cc1)C(N)=O`, the Potency entry was “inactive”. On to `Cc1ccc2c(c1)C(=O)[C@]1(O)CCN(c3ccccc3)C1=N2`, for which the activity change, negative = inhibition is -18.4%. On to `Cc1cc(O)c2c(c1)O[C@@]1(C)CC[C@H]3C(C)(C)CCCC34CO[C@@H]2[C@H]41` (stereo not given in full), for which the activity change, negative = inhibition is -25.2%. For the compound `C=Cc1c(C)c2cc3nc(cc4[nH]c(cc5nc(cc1[nH]2)C(C)=C5CCC(=O)O)c(CCC(=O)OC)c4C)[C@@]1(C)C3=CC=C(C(=O)OC)[C@H]1C(=O)OC`, the Potency entry is “inactive”. As to `CCCn1c(=O)c2[nH]c(-c3cnn(Cc4cccc(C(F)(F)F)c4)c3)nc2n(CC)c1=O`, the activity change, negative = inhibition is -10.8%. The same measure, in the same setting: under `O=C(Cc1ccc(-c2ccc(OCCN3CCOCC3)cc2)cn1)NCc1ccccc1` stands -81.8%; under `C=C1c2cccc(O)c2C(O)=C2C(=O)[C@@]3(O)C(O)=C(C(N)=O)C(=O)[C@@H](N(C)C)[C@@H]3[C@@H](O)[C@H]12`, -17.4%; under `CC(CC=O)CCCC(C)(C)O` (stereo not given), -11.7%. Take `CC#CCn1c(N2CCC[C@@H](N)C2)nc2c1c(=O)n(Cc1nc(C)c3ccccc3n1)c(=O)n2C`: the activity change, negative = inhibition was -18.4% and -12.2%. In the case of `CCC(CC)CC1(C(=O)Nc2ccccc2SC(=O)C(C)C)CCCCC1`, the activity change, negative = inhibition is -15.2%.

As to `CCc1ccc(C(=O)Nc2cc(CN3CCN(C)CC3)cc(C(F)(F)F)c2)cc1C#Cc1cnc2ccnn2c1`, the Potency is 22.4 µM (active). As for `CC[C@@](C)(Nc1ccnc(-c2c[nH]c3ncccc23)n1)C(=O)NCC(F)(F)F`, the activity change, negative = inhibition is -38.3%. Consider `CCC[C@@H](C=O)NC(=O)[C@H](CC(C)C)NC(=O)[C@H](CC(C)C)NC(=O)OCc1ccccc1` (Cbz-Leu-Leu-[Nva]-aldehyde), for which the Potency was 0.891 µM (active). For `Cc1csc(-c2nnc(Nc3ccc(Oc4ncccc4-c4ccnc(N)n4)cc3)c3ccccc23)c1`, the Potency was 15.8 µM (active). In the case of `O=c1c(O)c(-c2ccc(O)cc2O)oc2cc(O)cc(O)c12`, the activity change, negative = inhibition turned out to be 0.962%. Still for that read-out and setting: the same measure for `CN1C(C(=O)Nc2ccccn2)=C(O)c2sc(Cl)cc2S1(=O)=O`: 2.28%; for `Cc1ccccc1O`: -10.9% [at 114 µM]; for `Cn1cc(C2=C(c3c4n(c5ccccc35)CCC(CN)C4)C(=O)NC2=O)c2ccccc21` (stereo not given): -9.15% [at 11.3 µM]. For `O=C(CCCCCCNC(=O)c1cnc(N(c2ccccc2)c2ccccc2)nc1)NO`, the Potency entry is “inactive”. The same measure, in the same setting: the same measure for `CN1c2ccccc2C(=O)N2CCc3c([nH]c4ccccc34)C21` (stereo not given): 6.31 µM (active).

Consider `CC(=O)O[C@H]1C[C@@H]2CC[C@H]3[C@H]4C[C@H]([N+]5(C)CCCCC5)[C@@H](OC(C)=O)[C@@]4(C)CC[C@@H]3[C@@]2(C)C[C@H]1[N+]1(C)CCCCC1`, for which the activity change, negative = inhibition is -10.4% and the Potency entry was “inactive”. As to `O=C(NC1CC1)c1cccc(-c2ccc3c(NC(=O)C4CC4)n[nH]c3c2)c1`, the Potency was 7.94 µM (active). For `O=C(O)c1ccccc1C(=O)Nc1ccc(-c2ccccc2)cc1`, the Potency result was “inactive”.

Turning to `Cc1ccc(/C=N/NC(=O)c2ccccc2Oc2ccccc2)o1`, the Potency entry is “inactive”. With `Cc1ccccc1-n1c(Cn2nc(-c3cccc(O)c3)c3c(N)ncnc32)nc2cccc(C)c2c1=O`, the activity change, negative = inhibition was -14.4%. Take `CCNC(=O)[C@H]1O[C@@H](n2cnc3c(N)nc(NCCc4ccc(CCC(=O)O)cc4)nc32)[C@H](O)[C@@H]1O`: the Potency entry was “inactive”.
